Activity calls are given as the source filed them. The call rests on the fitted dose curve.

The values below come from PubChem BioAssay AID493216 (National Center for Advancing Translational Sciences (NCATS), 2011).

Sequence of Polyunsaturated fatty acid lipoxygenase ALOX12 (Homo sapiens) (P18054 whole entry, looked up): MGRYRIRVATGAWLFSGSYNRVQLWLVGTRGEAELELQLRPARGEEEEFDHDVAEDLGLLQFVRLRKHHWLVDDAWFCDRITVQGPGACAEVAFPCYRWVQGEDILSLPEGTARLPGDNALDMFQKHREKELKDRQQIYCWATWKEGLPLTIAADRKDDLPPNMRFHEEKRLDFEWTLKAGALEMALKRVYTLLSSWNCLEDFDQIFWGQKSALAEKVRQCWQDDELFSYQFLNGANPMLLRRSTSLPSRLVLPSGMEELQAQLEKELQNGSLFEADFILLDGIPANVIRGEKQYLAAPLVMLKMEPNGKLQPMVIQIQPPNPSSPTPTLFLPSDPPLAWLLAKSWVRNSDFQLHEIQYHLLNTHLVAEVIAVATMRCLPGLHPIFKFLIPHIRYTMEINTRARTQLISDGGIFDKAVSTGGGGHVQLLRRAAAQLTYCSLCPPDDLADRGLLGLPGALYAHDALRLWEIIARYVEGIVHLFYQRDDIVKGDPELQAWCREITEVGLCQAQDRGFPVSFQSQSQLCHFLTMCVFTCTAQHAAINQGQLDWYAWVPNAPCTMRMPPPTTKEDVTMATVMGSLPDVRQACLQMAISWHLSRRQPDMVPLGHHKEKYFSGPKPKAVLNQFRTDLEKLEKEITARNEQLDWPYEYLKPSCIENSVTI

This experiment concerns the target Polyunsaturated fatty acid lipoxygenase ALOX12 (Homo sapiens) (UniProt P18054). In words: Inhibitors of 12-hLO (12-human lipoxygenase): Cuvette-Based Hit Assay for Validation of Followup Compounds. To be noted: purified 12-hLO, cuvette absorbance 234 nm. In outline:
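Purified 12-hLO (50-200 nM) added to 10 uM arachidonic acid in 25 mM HEPES pH 8.0, 0.01% Triton X-100 in a stirred cuvette containing compound. Product formation followed at 234 nm; IC50 from rates at typically 5 inhibitor concentrations.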
Regarding `Cc1cc(Cl)cc(Cl)c1OCC(=O)NCc1ccco1`, the Potency is 20.4 µM (active).

With `Oc1ccc(-c2csc(-c3ccccc3)n2)cc1O`, the Potency was 0.94 µM (active).

`CCOC(=O)Cc1cc(=O)n(-c2nc3ccccc3s2)[nH]1`: the Potency was 22.4 µM (active).

Take `Cc1ccc(S(=O)(=O)Nc2nc(C)c(NC(=O)Nc3ccc(Cl)cc3Cl)s2)cc1`: the Potency was 2.35 µM (active).

Take `CC(Oc1ccc(Cl)cc1Cl)C(=O)NC1=NN(c2ccccc2)C(=O)C1` (stereo unspecified): the Potency was 15.5 µM (active).

Regarding `COc1ccc2nc(NC(=O)c3cccc(OCc4c(C)noc4C)c3)sc2c1`, the Potency was 36.7 µM (active).

`COc1ccc(-c2n[nH]c(C(F)(F)F)c2-c2cc3ccccc3o2)c(O)c1`: the Potency is 21 µM (active).

Turning to `COc1ccc(NC2=NCC(Cc3ccc(Br)cc3)S2)cc1` (stereo unspecified), the Potency is 36.6 µM (active).

Take `COc1ccc(/C=C/c2nc(-c3ccccc3O)n[nH]2)cc1`: the Potency is 18.9 µM (active).

For `COc1cccc(-c2cnc(NCc3cc(Cl)ccc3O)n2C)c1`, the Potency is 32.7 µM (active).

On to `CC1=NN(c2ccc(Cl)cc2)C(=O)C1C(c1ccccc1O)c1c(C)[nH]n(-c2ccc(Cl)cc2)c1=O` (stereo unspecified), for which the Potency was 18.9 µM (active).
